# Sampled rows, rich in hits. Any-hit rate of the full collection: about 0.78%.
# RECQ1 inh-1: qHTS Assay for Inhibitors of RecQ-Like Dna Helicase 1 (RECQ1); RECQ1 DNA unwinding, red fluorescence kinetic read; Potency, µM (titrated, usually from 57.3 µM), for the others: top-dose activity, negative = inhibition, most hits filed as inhibitors; 0.54% of 240,000 active; AID 2549, 2010;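 also: plate controls were vehicle for no effect and no enzyme for full effect; nearly all actives have a fitted effect of over 30% in size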
#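 RECQ1T1 50 nM; forked duplex (20 bp + 30-nt ss tails) 200 nM, ATP 2 mM final; pH 8.0, 2 mM MgCl2, 2.5 ug/ml poly(dI-dC); 15 min compound preincubation; discontinuous kinetic read over 2 h at RT.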
# L3MBTL1 block: qHTS Assay for the Inhibitors of L3MBTL1; Potency, µM (series often up to 57.1 µM), without a hit: top-dose activity, negative = inhibition, most hits filed as inhibitors; Lethal(3)malignant brain tumor-like protein 1 (Homo sapiens), Q9Y468; 0.66% of 230,000 active; AlphaScreen L3MBTL1–H3K9me1 peptide binding; also: nearly all actives have a fitted effect of over 60% in size
#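 L3MBTL1 50 nM + b-AHA-H3(1-15)K9me1 75 nM, 30 min RT; compound added, 30 min RT; streptavidin donor/Ni-chelate acceptor beads 10 ug/mL each final, 30 min RT dark; AlphaScreen read.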
# APE1 inh: qHTS Assay for Inhibitors of the Human Apurinic/apyrimidinic Endonuclease 1 (APE1) | 0.35% of 350,000 active | recombinant APE1, TAMRA/BHQ-2 abasic DNA cleavage fluorescence | Potency, µM (titrated, usually from 65.8 µM), for inactives: at the top dose activity change, negative = inhibition, hits mostly inhibitors | DNA repair nuclease/redox regulator APEX1 (Homo sapiens), P27695;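 also: plate controls were vehicle for no effect and reference inhibitor for full effect; nearly all actives have a fitted effect of over 55% in size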
#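 Step 1: APE1 (0.75 nM) with compound, 15 min RT. Step 2: add 50 nM fluorophore/quencher THF duplex. Step 3: three fluorescence reads 60 s apart (525/598 nm); read 3 minus read 1 = reaction progress.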
# BLM helicase inh: qHTS Assay for Inhibitors of Bloom's syndrome helicase (BLM). RecQ-like DNA helicase BLM (Homo sapiens), P54132. recombinant BLM DNA unwinding, fluorescence dequenching. Potency, µM (series often up to 56.1 µM), for inactives: at the highest dose activity change, negative = inhibition, usual class: inhibitors. 0.2% of 350,000 active. AID 2528, 2010;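 also: plate controls were vehicle for no effect and no enzyme for full effect; nearly all actives have a fitted effect of over 35% in size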
# RECQ1 conf: Confirmation qHTS Assay for Inhibitors of RecQ-Like Dna Helicase 1 (RECQ1); shares compounds with RECQ1 inh-1; RECQ1 helicase DNA unwinding, fluorescence; Potency, µM (doses to about 229 µM), for inactives: at the top dose activity change, negative = inhibition, actives largely listed as inhibitors; 28% of 610 active; AID 2708, 2010; also: nearly all actives have a fitted effect of over 45% in size
# ADP FP counter: Counterscreen for RECQ1 Inhibitors: ADP Fluorescence Polarization Displacement Assay. 27% of 530 active. AID 2711, 2010. Potency, µM (titrated, usually from 228 µM), for inactives: at the top dose activity change, negative = inhibition, hits mostly inhibitors. shares compounds with RECQ1 inh-1. ADP fluorescence polarization displacement counterscreen; also: nearly all actives have a fitted effect of over 45% in size
# RECQ1 inh-2: Confirmation qHTS Assay for Inhibitors of RecQ-Like Dna Helicase 1 (RECQ1) - Round 2 Cherry Picks; shares compounds with RECQ1 inh-1; AID 504841, 2011; recombinant RECQ1 DNA unwinding, red fluorescence; 15% of 1,100 active; Potency, µM (series often up to 119 µM), for inactives: at the highest dose activity, negative = inhibition, actives largely listed as inhibitors; also: nearly all actives have a fitted effect of over 50% in size
# Numbers without * were called inactive; i = inactive; ? = inconclusive; . = no result shown; ! = a repeat was not active; [ ] = remark or other dose. Calls follow the shape of the dose curve; as a rule, active = well fitted curve in the direction sought with a large enough effect; inconclusive = small, poorly fitted or top-dose-only effect, or another doubt; inactive = no such curve, though single readings can be large; an effect the other way counts as inactive or inconclusive. Unless noted, % is scaled to controls: 0 for no effect and ±100 for the full control effect; potency is read from the fitted curve at half-maximal effect.
SMILES,RECQ1 inh-1,L3MBTL1 block,APE1 inh,BLM helicase inh,RECQ1 inh-2,others
Cc1nc2ccc(N=NC3=C(O)CCCC3=O)cc2s1,1µM*,-8%,-5%,-8%,.,RECQ1 conf=22%[114 µM];ADP FP counter=-7%[91.9 µM]
CCOC(=O)C1(CC2CC2)CCN(S(=O)(=O)/C=C/c2ccccc2)CC1,?,26%,6%,-5%,-17%,
COc1ccccc1CCN1COc2c(cc3c(C)c(C)c(=O)oc3c2C)C1,.,.,.,14%,.,
N#C/C(=C\c1ccccc1OCc1ccc(C(=O)O)cc1)C(=O)Nc1ccc(O)cc1,i,.,9%,-5%,.,
O=S(=O)(c1ccc(C2CCCCC2)cc1)N1CCN(c2cc(Cl)ccc2Cl)CC1,.,.,.,-2%,.,
CCN1/C(=C/c2ccc3ccccc3[n+]2CC)C=Cc2ccccc21,?,.,-4%,-9%,50µM*,
CCOc1ccccc1-n1nnc(S(=O)(=O)c2ccc(C)cc2)c1N,.,.,.,-5%,.,
COc1ccc(-n2c(=O)c(-c3cccc(Cl)c3)nc3cncnc32)cc1,?,.,16%,2%,-3%,
CCOC(=O)Cc1cc(=O)n2[nH]c(C)c(-c3ccccc3)c2n1,35µM*,4%,-5%,-2%,-19%,
COc1ccc(Cn2cccc(NC(=O)Nc3cccc(OC)c3)c2=O)cc1,?,.,-1%,-11%,-17%,
Oc1cc(NCc2cccnc2)ccc1-c1nc2ccccc2o1,-10%,-8%,0%,-4%,.,
CC(=O)Nc1ccc(S(=O)(=O)/N=C2\SCCN2S(=O)(=O)c2ccc(NC(C)=O)cc2)cc1,?,-67%,?,4%,-11%,
C[C@H]1C(=O)N(S(=O)(=O)c2ccc([N+](=O)[O-])cc2)[C@H]1c1ccc(F)cc1,7%,.,-3%,0%,.,
Cc1nc(C(=O)Nc2cc(Cl)ccc2Cl)nn1-c1cc(OC(C)C)c(Cl)cc1Cl,-9%,-5%,-7%,-6%,.,
CCC(=O)Nc1nnc(S(=O)(=O)N(C)Cc2ccc(Cl)cc2)s1,.,.,.,-2%,.,
O=c1c(-c2ccccc2)nc2cnc(N3CCNCC3)nc2n1Cc1cccs1,-5%,.,3%,4%,.,
COc1ccc(NC(=O)c2ccc3c(SCC(=O)O)c4c(nc3c2)CCCC4)c(OC)c1,?,.,?,-29%,-6%,
CC1=C(C(=O)N2CCOCC2)C(c2cc(C)cs2)NC(=O)N1 (configuration not stated),?,-15%[11.4 µM],?,-1%,79µM*,
COc1ccc(CNCC(O)(c2ccc(F)cc2)c2ccc(F)cc2)cc1OC,.,.,-16%,-6%,.,
CCCCOC(=O)CSC1=C(C#N)C(c2ccccc2OC)C(C#N)C(=O)N1 (configuration not stated),14µM*,-5%,-4%,-5%,?,
O=C1/C(=C\c2ccco2)SC(=S)N1c1ccc(O)cc1,-20%,?,4%,34%,.,
COc1cccc(C2=Nn3c(nnc3-c3ccccc3OC)SC2)c1,-5%,.,0%,1%,.,
COc1ccccc1-c1nnc(SCC(=O)Nc2nc(-c3ccccc3)cs2)n1C,-7%,4%,1%,7%,.,RECQ1 conf=0%;ADP FP counter=8%
O=C(CSc1nnc(-c2ccccc2)o1)c1nnc(-c2ccccc2)o1,?,-6%,2%,-17%,-22%,
Nc1nc(Nc2cccc(Cl)c2)nc(NCCO)c1[N+](=O)[O-],?,.,-3%,?,50µM*,
SMILES,RECQ1 inh-1,L3MBTL1 block,APE1 inh,BLM helicase inh,RECQ1 inh-2,others
CCn1c(=O)cc(OCC(=O)NCc2ccc(F)cc2Cl)c2ccccc21,.,.,.,-2%,.,
COc1ccc(CNCC(O)(c2ccc(Cl)cc2)c2ccc(Cl)cc2)cc1OC,14µM*,-4%,-2%,-14%,.,RECQ1 conf=?;ADP FP counter=22µM*
CCCCNC(=O)c1onc(CSc2cccc3ccccc23)c1C(=O)O,6%,12%,1%,-3%,.,RECQ1 conf=?;ADP FP counter=-4%
CC(N=C1CC(C)(C)CC(=O)/C1=C(/O)CCCN1C(=O)c2ccccc2C1=O)C(=O)O (configuration not stated),-1%,.,-5%,1%,.,RECQ1 conf=11%;ADP FP counter=?
CCNc1ccc(Br)cc(C(=O)/C=C/c2ccc3c(c2)OCO3)c1=O,?,20µM*,?,-25%,?,
Oc1ccccc1-c1nnc(SCCN2CCOCC2)n1Cc1ccccc1,1.6µM*,-10%,-1%,0%,?,RECQ1 conf=8%[114 µM];ADP FP counter=-10%[91.9 µM]
N[C@@H](CO)c1nnc([C@H](CC(=O)O)NC(=O)C2CCNCC2)o1,2%,23%,3%,-1%,.,RECQ1 conf=-2%;ADP FP counter=6%
O=C(O)c1ccc(CSc2nnc(-c3cccc([S+](=O)([O-])N4CCCC4)c3)n2-c2ccccc2)cc1,.,.,5%,.,.,
Cc1cc(C(=O)Nn2c(C3CCCCC3)nc3ccccc3c2=O)ccc1[N+](=O)[O-],25µM*,7%,-6%,-7%,-11%,
Cc1nc(C(=O)Nc2cccc(Cl)c2)nn1-c1cc(OC(C)C)c(Cl)cc1Cl,35µM*,-13%,-4%,-9%,-13%,
CNc1oc(-c2cccc(Br)c2)nc1C#N,.,.,25%,.,.,
O=C(CSc1nnc(-c2cccc(S(=O)(=O)N3CCCC3)c2)n1-c1ccccc1)Nc1ccccc1,.,.,17%,.,.,
CCN(CC)S(=O)(=O)c1ccc(N2CCOCC2)c(NC(=O)c2cccc3ccccc23)c1,-10%,-2%,-6%,-6%,.,
O=C(Cn1c(=O)n(Cc2ccco2)c(=O)c2c3c(sc21)CCCC3)Nc1ccccc1,-14%,-10%,-3%,-14%,.,
